Compound activity deposited in PubChem BioAssay by several laboratories.
Most compounds without a hit are left out; they make up all but 9.6% or so of the library.
bCat KO growth = beta-catenin-lacking colon tumor cell growth suppression; HCT116 beta-catenin knockout viability, CellTiter-Glo, 60 h; hits give low values; viability, % at 10 µM; 140,000 compounds, 1.5% hits;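 active means viability at or under a set limit, the compound median less 4 SD, cut at about 6% in these data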;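 further: 0% = Hyamine 1622 control at 20 µM and 100% = untreated cell control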
Lmaj promast = inhibitors of Leishmania major promastigote growth. Leishmania major promastigotes, resazurin fluorescence viability. inhibition, % at 10 µM. 200,000 compounds, 9% hits; in the data active means inhibition above about 50%;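 further: promastigotes grown with compound for 44 hours at 28 °C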
Insulin prom up = MIN6 insulin promoter up-regulation. MIN6 insulin promoter-GFP reporter, high-content imaging; hits give high values. z-score at 5 µM. 190,000 compounds, 0.3% hits. AID 1625;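 active means z-score above 3 at 5 µM with at least 500 cells counted in the well; inconclusive means wells under 500 cells, flagged as cytotoxic or low count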
Insulin prom inh = TRM-6 insulin promoter activity inhibition; inhibition, % at 2 µM; TRM-6 cells (human fetal islet line), insulin promoter-eGFP reporter, imaging; reporter expression induced with tamoxifen; 130,000 compounds, 0.9% hits; AID 1273;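 active means inhibition above the mean plus 3 SD, with well images judged a real hit on visual review, cut at about 60% in these data, passing the limit was not always enough; inconclusive means inhibition over the cutoff but images rejected on review; inactive means inhibition not above the cutoff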
HCT116 PTEN-null = suppresses growth of cells with PTEN deletion; HCT116 PTEN-null viability, CellTiter-Glo, 60 h; hits give low values; viability, % at 10 µM; 140,000 compounds, 1.2% hits; AID 827;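 active means viability at or below a set limit, 4 SD under the median of all tested compounds, cut at about 3.7% in these data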;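 further: PTEN knockout HCT116 line with beta catenin targeted HCT116 as companion control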
Autophagy HCS = modulators of autophagy. MEF GFP-LC3 puncta imaging; test concentration mostly 10 µM. calls only at 10 µM (by protocol). 190,000 compounds, 0.98% hits;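 active means percentage of spot-positive cells more than 3 SD above its plate mean, without a fluorescence outlier flag or 80% toxicity; inconclusive means no clear call, values can overlap the other calls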;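 further: spot-positive cell cutoff set from DMSO-treated cells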
* = called active by the depositor; i = inactive; u = inconclusive; x = no result shown; + = active, no number.

SMILES | bCat KO growth | Lmaj promast | Insulin prom up | Insulin prom inh | HCT116 PTEN-null | Autophagy HCS
Cc1ccc(OCC(=O)Nc2ccc(C)c(S(=O)(=O)N3CCCCCC3)c2)c([N+](=O)[O-])n1 | x | 64* | -1.2 | -36 | x | i
Cc1ccc(OCC(=O)N2CCN(S(C)(=O)=O)CC2)cc1 | x | x | 0.34 | x | x | x
Cc1[nH]n(-c2ccccc2)c(=O)c1/C=N/N1C(=O)c2cccc3cccc(c23)C1=O | x | 59* | -0.08 | 11 | x | i
CC(=O)N1CCN(C2c3cccc4cccc(c34)C2NS(=O)(=O)c2ccccc2)CC1 (centres undefined) | 88 | 1 | -0.36 | 14 | 85 | i
CN(C)c1ccc2nc3ccc(=[N+](C)C)cc-3sc2c1 | x | 100* | -1.9 | -106 | x | i
O=C1C2C3C=CC(C4CC34)C2C(=O)N1/N=C/c1ccc(-c2ccc([N+](=O)[O-])cc2)o1 (centres undefined) | x | 3 | 0.14 | x | x | i
COc1cc(C(=O)OCC(=O)N2CCCCC2C)ccc1OCc1c(C)noc1C (centres undefined) | x | -7 | -0.32 | x | x | i
O=C(NNC(=S)NC(=O)c1cccs1)c1ccc(NC(=O)c2ccccc2)cc1 | 27 | 99* | -0.73 | 29 | 23 | i
Cc1ccc(C)c(N2CCN(S(=O)(=O)c3cccc4cccnc34)CC2)c1 | x | 66* | x | 10 | x | i
OC(CNCc1ccc(-c2ccccc2)cc1)c1ccccc1 (centres undefined) | x | 99* | 0.12 | x | x | i
C=CCNC(=O)CSc1nnc(-c2ccccc2Cl)n1-c1c(C)n(C)n(-c2ccccc2)c1=O | 98 | -13 | -0.33 | -54 | 93 | i
O=C(Nc1ccccc1)Nc1cc(OCC(F)(F)F)cc(OCC(F)(F)F)c1 | 2.2* | 100* | -2.2 | 45 | 1.9* | i
CCOc1cc(CN2CCN(CCc3ccccc3)C(CCO)C2)ccc1OC (centres undefined) | x | 19 | -0.52 | x | x | i
Cc1nn(Cc2ccccc2)c(C)c1NC(=O)CSc1nc2c(c(C(F)(F)F)n1)CCc1ccccc1-2 | 82 | 68* | -2.5 | -34 | 71 | i
Cc1ccccc1-n1c(=O)c2c(n3cnnc13)-c1ccccc1CC21CCCCC1 | 81 | 11 | -0.2 | 2 | 75 | i
O=C(/C=C/c1cccc(O)c1)c1cccnc1 | x | 99* | -0.32 | 13 | x | i
c1ccc2c(c1)nc(N1CCOCC1)c1ccccc12 | x | -2 | -0.72 | 50 | x | i
O=C(c1cnc2sccn2c1=O)N1CCCc2ccccc21 | x | x | 0.01 | x | x | x
CCC1(C)N=C(c2ccc3c(c2)OCO3)CC(c2ccccc2O)N1 (centres undefined) | 51 | 95* | -0.6 | -23 | 64 | i
c1ccc(N(c2ccccc2)c2nc(N3CCCC3)nc(-n3ccnc3)n2)cc1 | 57 | 98* | -0.69 | x | 48 | i
CSC(=NS(=O)(=O)c1ccc(C)cc1)SC | 93 | 44 | 0.73 | 27 | 101 | i
CCn1c(-c2cccs2)nc2ccccc21 | 91 | 10 | x | u | 94 | i
CN1CCN(C2=C(Cl)C(=O)N(CCc3ccccc3)C2=O)CC1 | 100 | 93* | -0.29 | 62 | 90 | i
COc1ccc(N2CCN(C(=O)CC(NC(N)=O)c3cccc(Oc4ccccc4)c3)CC2)cc1 (centres undefined) | 93 | 100* | -0.83 | x | 94 | i
CCOc1ccc(NC(=S)NN2C(C)CCCC2C)cc1 (centres undefined) | 86 | 51* | 0.29 | 45 | 86 | i
SMILES | bCat KO growth | Lmaj promast | Insulin prom up | Insulin prom inh | HCT116 PTEN-null | Autophagy HCS
Cc1ccc2nc(N(CCCN(C)C)C(=O)c3ccc(S(=O)(=O)N(C)C)cc3)sc2c1 | 85 | 37 | -0.32 | 50 | 89 | i
O=C(COC(=O)c1cccc(NC(=O)c2ccco2)c1)c1ccc(Br)cc1 | 94 | 99* | 0.65 | x | 94 | i
O=C(Nc1ccc(Cl)cc1)/C(=C/c1cccc(O)c1)c1nc2ccccc2s1 | 2.2* | 100* | -0.39 | -3 | 1.9* | +
CC1CN(C(=O)CCc2ccccc2)C(C)CN1C(=O)CCc1ccccc1 (centres undefined) | 91 | 18 | -0.13 | 8 | 87 | i
CCOC(=O)c1ccc(NC(=O)Nc2cc(C)on2)cc1 | 86 | -4 | x | -16 | 82 | i
CCCCNc1nc(N)nc(-c2cc(Cl)ccc2O)n1 | 8 | 22 | -0.39 | 15 | 6 | i
O=C(c1ccc2c(c1)OCO2)C1CCCN(Cc2cccn2-c2cccnc2)C1 (centres undefined) | x | 94* | -0.36 | x | x | i
O=C(c1ccc([N+](=O)[O-])cc1)N(Cc1ccc(Br)cc1)N1C(=O)CCCC1=O | 101 | 2 | 0.98 | 33 | 110 | +
Cc1ccc(-n2c(Cc3cccs3)nnc2SCC(=O)Nc2ccc(S(N)(=O)=O)cc2)cc1 | 92 | -1 | -0.22 | 58 | 89 | i
CCCCNC(=O)CCn1c(=O)c2ccccc2n(Cc2ccccc2C)c1=O | 90 | 9 | -0.41 | 6 | 90 | i
CCOC(=O)c1c(C)oc2c(CN3CCN(C)CC3)c(Br)c(OC)c(O)c12 | 98 | 100* | -0.46 | 21 | 97 | i
CCOC(=O)c1oc2ccc(S(=O)(=O)n3nc(-c4ccc(Cl)cc4)cc3N)cc2c1C | 23 | 98* | -0.11 | x | 17 | i
Fc1ccc(-c2cc3nc4c(c(N5CCOCC5)n3n2)CCCC4)cc1 | 77 | 22 | -1.4 | -29 | 72 | i
CCCN1CCN(C(=S)Nc2ccc([N+](=O)[O-])cc2)CC1 | 84 | 36 | 0.09 | x | 94 | i
COc1cccc(NC(=O)CSc2nnc(COc3ccc4c(c3)CCCC4)o2)c1 | 97 | -2 | -0.4 | 11 | 98 | i
O=C(CCCN1C(=O)/C(=C/c2ccccc2)SC1=S)Nc1cccc(O)c1 | x | 65* | -0.92 | 0 | x | i
O=C(Nc1ccc(Cl)cc1)N(CCCN1CCOCC1)Cc1cccs1 | 90 | 8 | 0.75 | x | 88 | i
CN(CCOc1ccccc1)CC(=O)Nc1ccc(S(=O)(=O)N2CCCC2)cc1 | x | x | 0.13 | x | x | x
O=C(NCc1ccco1)/C(=C\c1cccs1)NC(=O)c1ccccc1 | x | 0 | -0.2 | x | x | i
CC(=O)c1c(C)[nH]c(C(=O)Nc2nc(-c3ccc(Cl)cc3)cs2)c1C | 71 | 11 | -0.16 | 33 | 67 | i
CCOc1cccc(C(=O)Nc2nc(-c3ccc(S(=O)(=O)N4CCOCC4)cc3)cs2)c1 | 82 | 6 | 0.79 | u | 76 | i
O=[N+]([O-])c1ccc(OCC(O)CNC2CCCC2)cc1 (centres undefined) | x | x | -0.73 | x | x | x
COc1cc(S(=O)(=O)N(Cc2cccnc2)Cc2ccco2)ccc1-n1cnnn1 | 94 | -2 | -0.34 | 31 | 104 | i
CCOc1ccc(-n2nnnc2-c2nc3ccccc3s2)cc1 | 3.3* | -3 | -0.34 | -40 | 3.1* | i
S=C(Nc1ccccc1Cl)N(Cc1ccccc1)Cc1cccnc1 | x | 91* | 0.69 | -67 | x | i
